Compound activity as filed in PubChem BioAssay.
Lassa entry inh – blocks Lassa virus binding to or entry into cells | 300,000 tested, 1.2% active | Lassa virus pseudotype entry inhibition, cell reporter | Potency, µM (titrated, usually from 37.9 µM), without a hit: at the highest dose activity change, negative = inhibition, actives largely listed as inhibitors | AID 540256; calls by dose curve; tested in HEK293 cells; also: potency is read from the fitted curve at half-maximal effect; nearly all actives have a fitted effect of over 50% in size
HCMV inh – human cytomegalovirus inhibition; HFF cells, HCMV-luciferase reporter, 72 h; hits give low values; AID 1259415; activity change, negative = inhibition, % at 57.5 µM; 410,000 tested, 4.5% active; in the data active = activity change below about -60%; inconclusive = no clear call, values can overlap the other calls; inactive = above about -39%
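Inhibition of viral replication was scored as loss of reporter luminescence in HFFs infected with HCMV-luciferase (MOI 1 PFU/cell) for 72 h; compounds tested at 2 doses, normalized to buffer and Salinomycin controls.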
MARV entry inh – Marburg virus entry inhibition; Potency, µM (series often up to 37.8 µM), inactives show top-dose activity change, negative = inhibition, most hits filed as inhibitors; Marburg virus pseudotyped entry inhibition, cell reporter; 300,000 tested, 1.8% active; calls by dose curve; tested in HEK293 cells; also: potency is read from the fitted curve at half-maximal effect
HCV inhibitor – blocks hepatitis C virus; 340,000 tested, 3.4% active; Potency, µM (series often up to 41.8 µM), without a hit: at the top dose activity change, negative = inhibition, most hits filed as inhibitors; Huh7.5.1 HCVcc-Cre infection, luciferase reporter, 44 h; active = well fitted inhibition curve with a large enough effect; inconclusive = small, poorly fitted or top-dose-only effect, or another doubt; inactive = no such curve, though single readings can be large or run the other way; also: potency is read from the fitted curve at half-maximal effect
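Infectious HCVcc-Cre (~0.5 moi) was added to cells just after compound, with cells seeded 4 h earlier at 1,000 per well. Luciferase activity after 44 h culture reported infection; substrate was incubated 15 min at room temperature before reading.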
FMDV antiviral – antivirals against foot and mouth disease virus; AID 1159524; FMDV antiviral cell-based qHTS; Potency, µM (titrated, usually from 57.9 µM), inactives show at the highest dose activity change, negative = inhibition, usual class: inhibitors; 410,000 tested, 1.2% active; calls by dose curve; tested in HEK293T cells; also: read-out not given here; potency is read from the fitted curve at half-maximal effect; nearly all actives have a fitted effect of over 45% in size
The depositor's hits bear a star; ? = inconclusive; / = not tested or not shown; ! = a repeat was not active; [ ] = remark or other dose. An excerpt weighted towards active compounds, which were near 7.9% of everything screened. % is scaled to controls: 0 for no effect and ±100 for the full control effect.

SMILES	Lassa entry inh	HCMV inh	MARV entry inh	HCV inhibitor	FMDV antiviral
CN(C)CCNc1ccc2ncn3c4ccc(O)cc4c(=O)c1c23	?	-93.0*	?	?	?
O=C(Nc1cnn(C23CC4CC(CC(C4)C2)C3)c1)c1cnn2c(C(F)(F)F)cc(-c3ccco3)nc12	?	-21.6	?	11.2µM*!	/
Cc1ccc(NC(=O)c2ccc(CNS(=O)(=O)c3ccc4c(c3)C(C)(C)C(=O)N4C)cc2)cc1F	-12.8%[46.1 µM]	-32.0	/	/	25.1µM*
Cc1cc(NCC2CCCO2)n2c(nc3ccccc32)c1C#N (stereo not given)	-17.2%	-12.8	1.2%[46.1 µM]	-23.6%	?
O=C(O)c1cccc(-c2nc3ccccc3[nH]2)c1	1.41µM*	31.9	0.355µM*	24.8%	?
O=c1ccc2ccc(Oc3ccc([N+](=O)[O-])cc3Cl)cc2o1	9.9%[46.1 µM]	-11.1	?	11.2µM*	8.7%
O=C(Cc1cc(=O)[nH][nH]1)N/N=C/c1ccccc1Cl	7.4%	10.1	?	17.1%	-16.3%
C/C(=N\NC(=O)c1ccncc1)c1cccs1	/	-16.3	/	10.1%	77.2%
CCCOc1ccc(Cc2c(O)nc(SC)[nH]c2=O)cc1	-2.3%[46.1 µM]	1.1	?	14.4%	-14.9%
O=C(NC12CC3CC(CC(C3)C1)C2)c1ccc(N2CCNCC2)c([N+](=O)[O-])c1	3.2%	2.9	27.1%	?	-5.5%
CCC1CN(CCNC(=O)C(C)(C)O)Cc2cc(OC)ccc2O1 (stereo not given)	/	/	/	/	-7.3%
CCOC(=O)c1c(NC(=O)COC(=O)Cc2ccccc2[N+](=O)[O-])sc(C(=O)N(C)C)c1C	1.4%	-3.0	-3.9%[46.1 µM]	10µM*	-12.4%
CCOC(=O)COc1ccc(C2C(C(=O)OC)=C(C)NC3=C2C(=O)c2ccccc23)cc1Cl (stereo not given)	4.2%[46.1 µM]	-101.8*	3.2%[46.1 µM]	/	-14.3%
CCN(CC)c1ccc2c(c1)CCCN2	/	/	/	11.2µM*	/
CCOC(=O)CCNC(=O)C1=CN2CCN(Cc3ccccc3C)C(=O)N=C2O1	/	6.5	/	/	/
CC(=O)N(O)CCCCCNC(=O)CCC(=O)N(O)CCCCCNC(=O)CCC(=O)N(O)CCCCCN	?	?	-45.0%	14.1µM*	-4.3%
O=C(Nc1ccc(F)c(F)c1)c1ccco1	/	-78.1*	/	7.5%	20.8%
O=C(Nc1cc(Cl)cc(Cl)c1)N1CCCC1	/	-30.3	/	1.0%	3.7%
O=S(=O)(Nc1cc(Sc2ncn[nH]2)c(O)c2ccccc12)c1ccccc1	?	-98.8*	?	?	25.1µM*
O=C(CCN1CCN(c2ccccc2)CC1)Nc1cccc(Br)c1	/	-5.5	/	-8.2%	0.0%
Cc1nc2ccc(NS(=O)(=O)c3c(C)c(C)cc(C)c3C)cc2s1	?	-61.4*	?	15.8µM*	10.5%
CC1(NC(=O)/C=C/c2nc3ccccc3s2)CCS(=O)(=O)C1 (stereo not given)	/	4.8	/	9.9%	7.0%
C=CCNc1sc(C(=O)c2cccs2)c(N)c1C#N	-28.9%	-1.0	-22.3%	-27.6%	8.8%
CC(=O)c1ccc2noc(-c3ccc(Cl)cc3)c2c1	4.2%[46.1 µM]	-61.8*	-14.4%[46.1 µM]	-0.5%	-21.4%
Cc1cccc(C)c1NC(=S)Nc1ccc(Cl)c(Cl)c1	2.5%[46.1 µM]	-30.4	?	3.9%	2.3%
SMILES	Lassa entry inh	HCMV inh	MARV entry inh	HCV inhibitor	FMDV antiviral
CCn1cc(S(=O)(=O)c2cc(C)cc(C)c2)c(=O)c2cc(F)c(N3CCCC3)cc21	4.7%[46.1 µM]	-15.4	/	/	40.5%
CCN1CCN(c2ccc(S(=O)(=O)N3CCCCC3)cc2NC(=O)/C=C/c2ccc(OC(F)F)cc2)CC1	6.31µM*	-28.8	?	?	-16.7%
Cn1cc(-c2nc3cnc(N4CCNCC4)nc3n(Cc3ccc(F)cc3)c2=O)c2ccccc21	/	/	/	/	-8.5%
COc1cc(CCN2C(=O)NC(c3ccccc3)C(C(C)=O)=C2C)cc(OC)c1OC (stereo not given)	/	/	6.3%[14.2 µM]	/	/
O=C(CSC1=NC2(CCCCC2)N=C1c1ccccc1)Nc1ccc2c(c1)OCCO2	4.0%	10.9	-1.9%	11.2µM*	0.0%
COc1ccc(/C=C/C(=O)NC(=S)NCCc2ccc(OC)c(OC)c2)cc1	-17.3%	-61.8*	?	?	?
Cc1ccc(NC(=O)N2CC=C(c3c[nH]c4ccccc34)CC2)cc1Cl	?	-66.0*	/	/	-5.8%
CC(=O)Nc1ccc(NC(=O)CN2C(=O)CC(c3ccco3)Sc3ccccc32)cc1 (stereo not given)	/	-105.1*	5.1%[46.1 µM]	/	-6.5%
COc1cc2cc(C(=O)Nc3ccc4c(c3)OCCO4)[nH]c2cc1OC	/	-68.3*	/	?	?
CCOC(=O)COc1ccc(S(=O)(=O)NCc2ccncc2)cc1	?	-18.9	-29.7%	14.0%	/
CC1CCN(C2CCN(S(=O)(=O)c3ccc(C(F)(F)F)cc3)CC2)CC1	-12.0%	-22.8	0.7%[46.1 µM]	-8.7%	-11.4%
NC(=O)c1nc(Nc2ccccc2)sc1NC(=O)c1ccccc1Br	-4.7%[46.1 µM]	-13.5	/	/	-23.7%
CN(c1ccccc1)S(=O)(=O)c1cccc(NC(=O)c2ccc(Cl)c([N+](=O)[O-])c2)c1	?	-2.6	?	11.2µM*	31.6µM*
N=c1c(C(=O)NCC2CCCO2)cc2c(=O)n3ccccc3nc2n1CCCO (stereo not given)	-16.2%[46.1 µM]	-1.7	17.7%[46.1 µM]	/	-22.8%
C=CC1=C2C=C(C3CC3)N(C3CCCCC3)C=C2C(=O)C(C)(OC(=O)c2ccco2)C1=O (stereo not given)	/	/	19.0%[14.2 µM]	/	/
C[C@H](N)CN1CCc2ccc(Br)cc21	?	?	3.55µM*	?	-26.6%
Cc1ccc(N(Cc2cc(=O)[nH]c3ccccc23)C(=O)CCl)c(C)c1	?	-97.4*	?	?	35.5µM*
Cc1cc(OCCCCNC(C)C)cc(C(C)C)c1	?	-6.1	14.6µM*	?	-18.4%
CCN(CC)CC(O)CN(c1ccccc1)S(=O)(=O)c1ccc2ccccc2c1 (stereo not given)	?	-67.4*	?	7.1%	-3.3%
COc1ccc(/C=C/C(=O)Nc2ccc(-c3nnc4n3CCCCC4)cc2)c(OC)c1	-1.9%	-74.1*	8.0%	?	-28.6%
CCCn1c(=O)c2c(nc3n2CCN3Cc2ccco2)n(C)c1=O	13.4%[46.1 µM]	21.2	?	-19.5%	-20.8%
COC(=O)c1sc2nc(N3CCCCC3)c3c(c2c1N)CCCC3	?	-22.6	-29.2%	12.6µM*	-21.7%
CN(CC(=O)NCc1ccc2c(c1)OCO2)S(=O)(=O)c1ccc(F)cc1	6.5%[46.1 µM]	-5.6	3.5%[46.1 µM]	-11.3%	1.8%
C=CCCN(Cc1ccc(C)cc1)S(=O)(=O)C=C	-0.4%[46.1 µM]	/	/	/	/
Cc1cccc(C(C)C)c1NC(=O)CN1C(=O)NC2(CCc3ccccc32)C1=O (stereo not given)	-8.8%	-1.6	-23.2%	-20.5%	-3.3%
Cc1onc(-c2c(F)cccc2Cl)c1C(=O)Nc1nnc(C(F)(F)F)s1	/	-98.0*	/	?	?
CCCCNC(=O)COC(=O)c1c2c(nc3ccccc13)/C(=C\c1cccs1)CC2	?	120.3	?	2.82µM*	32.9%
O=C(Nc1ccc(Cl)cn1)c1cccc(S(=O)(=O)N2CCCC2)c1	?	?	-10.3%[46.1 µM]	-22.4%	-28.1%
Cc1ccc(C2(C)NC(=O)N(CC(=O)NCCC3=CCCCC3)C2=O)cc1 (stereo not given)	-14.7%	-11.1	-11.6%[46.1 µM]	-27.2%	-9.0%
